Laboratory results taken from ChEMBL document CHEMBL3433997, “St. Jude Leishmania screening dataset” (2016).

Target: Solute carrier family 2, facilitated glucose transporter member 1 (Homo sapiens) (UniProt P11166)
Experiment: ST_JUDE_LEISH: Cytotoxicity at 2uM final concentration against transgenic Leishmania Mexicana promastigotes LmGLUT1 that are glucose transport deficient and complemented with the human glucose transporter GLUT1. Activity is measured by DNA content using SYBR green in vitro
Assay type: functional

Chain of Solute carrier family 2, facilitated glucose transporter member 1 (Homo sapiens) (P11166 whole entry): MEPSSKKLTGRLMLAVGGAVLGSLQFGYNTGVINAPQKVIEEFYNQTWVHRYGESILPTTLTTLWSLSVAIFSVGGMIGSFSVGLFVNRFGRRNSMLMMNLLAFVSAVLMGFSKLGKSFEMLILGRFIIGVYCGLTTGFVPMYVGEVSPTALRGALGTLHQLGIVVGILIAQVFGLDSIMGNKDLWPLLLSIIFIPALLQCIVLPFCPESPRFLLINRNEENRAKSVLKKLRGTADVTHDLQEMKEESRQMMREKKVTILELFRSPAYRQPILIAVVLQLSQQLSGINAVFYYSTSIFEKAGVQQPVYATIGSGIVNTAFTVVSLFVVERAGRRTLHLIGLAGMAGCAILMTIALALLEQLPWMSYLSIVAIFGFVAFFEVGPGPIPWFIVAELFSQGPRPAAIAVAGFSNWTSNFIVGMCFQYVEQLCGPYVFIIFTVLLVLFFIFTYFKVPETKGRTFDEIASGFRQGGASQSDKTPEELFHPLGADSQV

SMILES	inhibition [%]
O=C(Nc1ccc(Cl)c(Cl)c1)Nc1ccc(F)c([N+](=O)[O-])c1	-2.06
Cc1cc(-c2ccc(CNCc3ccsc3)cc2)ccc1S(=O)(=O)NCCN1CCCC1	61.3
COc1cc(Nc2nccc(N3CCC(NC(=O)c4cc5ccccc5s4)C3)n2)cc(OC)c1OC (stereo not given)	0.5
Cc1cccc(OC2CCN(c3ncc(C(=O)NCCCN4CCCC4=O)cc3Cl)CC2)c1	0.59
O=C(Nc1ccc(C(F)(F)F)cc1)c1cc(Br)cnc1NCCCn1ccnc1	-0.53
CC(C)c1ccc(S(=O)(=O)N(c2ccc3c(c2)OCO3)C2CCN(Cc3ccccc3)C2)cc1 (stereo not given)	-0.01
Cc1ccc(C(NC(=O)c2ccccc2)c2ccc3cccnc3c2O)cc1 (stereo not given)	4.29
O=C(Nc1cccc(CN2CCCN(Cc3ccc(O)cc3)CC2)c1)c1ccc(Cl)c(Cl)c1	10.6
Nc1ccc(-c2ccc3ccnc(N)c3c2)cc1	0.24
CN1CCN(CCCN(Cc2cccc(-c3cccc(CNC4CCCC4)c3)c2)C(=O)CCC2CCCC2)CC1	-0.12
Cc1noc(NC(=O)c2sc3ccccc3c2O)c1C	1.04
N=C(N)NN=Cc1c2ccc(Cl)cc2c(Cl)c2ccc(Cl)cc12	83.8
O=C(/C=C/c1ccc(Cl)c(Cl)c1)NCCC(CN1CCC(c2c[nH]c3ccccc23)CC1)c1ccccc1 (stereo not given)	2.74
c1cc(Cc2ccc(Nc3c4ccccc4nc4ccccc34)cc2)cc(Nc2c3ccccc3nc3ccccc23)c1	5.95
O=C(N[C@H]1CCN(Cc2ccc(OCCCN3CCCCC3)cc2)C1)c1cc(Cl)cc(Cl)c1	1.71
COc1cc(NC(=O)c2sc(-c3ccc(Cl)cc3)cc2Cl)ccc1OCCN1CCCC1	9.58
COCCNCc1nc(-c2ccc3c(Nc4ccc(F)c(O)c4)ccnc3c2)cs1	2.38
CN1CCN(c2cc(NC(=O)Nc3ccc(-c4ccncc4)c(Cl)c3)ccc2Br)CC1	10.9
O=C(Nc1ccc(-c2nc3ccccc3[nH]2)cc1)c1ccc([N+](=O)[O-])s1	5.3
Cc1cc(N(C)C)nc(Nc2ccc(NC(=O)Nc3ccccc3)cc2)n1	2.43

SMILES	inhibition [%]
Cc1ccc(NC(=O)Nc2ccc(Cn3ncc(N4CCCNCC4)c(Cl)c3=O)cc2)cc1	2.01
COc1ccc(C(F)(F)F)cc1N1CCN(CCCCNC(=O)c2ccc(NC(=O)c3ccc(Cl)cc3)cc2)CC1	0.14
Cc1ccc2nc(-c3ccc(/C=C/C(=O)NC4CCN(Cc5ccccc5)CC4)cc3)[nH]c2c1C	8.42
COc1ccc(C#Cc2ccc(-c3c(C)[nH]c(C)c(Cl)c3=O)cc2)cc1	6.05
O=C(NC1CCC(N2CCN(c3cccc4[nH]ccc34)CC2)CC1)c1cc2cccnc2[nH]1 (stereo not given)	12
NC(=O)c1ccccc1OCC(=O)Nc1ccc(-c2cccc(-c3nc4cc(C(F)(F)F)ccc4[nH]3)c2)cc1	2.52
COc1ccc(C=CC(=O)NC(=O)c2ccccc2OC(=O)c2ccccc2)cc1OC	2.48
Cc1cccc(/C=C/C(=O)NC2CCC(N3CCC(c4ccccc4C)CC3)CC2)c1 (stereo not given)	-2.65
CCOc1c(Br)cc(C)cc1CNCCCNc1nc2ccccc2[nH]1	1.35
CC1(C)N=C(N)N=C(N)N1OCCc1ccc2ccccc2c1	1.63
CCCN(CC1CC1)c1nc(C)nc2c(-c3ccccc3)cc(C)cc12	12.7
Oc1ccc2c(c1NCC1CCCCC1)CCCC2	2.5
CC(C)(CNCc1ccc(F)c(F)c1)c1nc(-c2ccc(Cl)c(O)c2)c(-c2ccncc2)[nH]1	2.43
FC(F)(F)c1ccc2[nH]c(-c3ccc(-c4cccc(CNCc5cnn(-c6ccccc6)n5)c4)cc3)nc2c1	2.04
COc1cccc2c(NN=Cc3ccc(Cl)cc3)ccnc12	2.42
COc1ccc(CNCc2ccc(-c3cccc(-c4nc5cc(F)ccc5[nH]4)c3)cc2)cc1	1.04
COc1ccc(CNC(=O)C2Cc3ccccc3CN2Cc2ccc3ccccc3c2)cc1 (stereo not given)	2.51
O=C(c1ccc([N+](=O)[O-])o1)N1CCN(c2nc3c(Cl)cccc3s2)CC1	39.8
Cc1cc(=O)[nH]c(-n2nc(C)cc2NC(=O)CC(c2ccccc2)c2ccccc2)n1	14.8
Cc1cc(=O)[nH]c(-n2nc(C)cc2NC(=O)C(c2ccccc2)c2ccccc2)n1	20.5

Target: Hexose transporter 1 (Plasmodium falciparum) (UniProt O97467)
Experiment: ST_JUDE_LEISH: Cytotoxicity at 2uM final concentration against transgenic Leishmania Mexicana promastigotes LmPfHT that are glucose transport deficient and complemented with the Plasmodium falciparum hexose transporter. Activity is measured by DNA content using SYBR green in vitro
Assay type: functional

SMILES	inhibition [%]
O=C(Nc1ccc(Cl)c(Cl)c1)Nc1ccc(F)c([N+](=O)[O-])c1	0.4
Cc1cc(-c2ccc(CNCc3ccsc3)cc2)ccc1S(=O)(=O)NCCN1CCCC1	21.9
COc1cc(Nc2nccc(N3CCC(NC(=O)c4cc5ccccc5s4)C3)n2)cc(OC)c1OC (stereo not given)	0.56
Cc1cccc(OC2CCN(c3ncc(C(=O)NCCCN4CCCC4=O)cc3Cl)CC2)c1	2.47
O=C(Nc1ccc(C(F)(F)F)cc1)c1cc(Br)cnc1NCCCn1ccnc1	-4.7
CC(C)c1ccc(S(=O)(=O)N(c2ccc3c(c2)OCO3)C2CCN(Cc3ccccc3)C2)cc1 (stereo not given)	-0.17
Cc1ccc(C(NC(=O)c2ccccc2)c2ccc3cccnc3c2O)cc1 (stereo not given)	6.5
O=C(Nc1cccc(CN2CCCN(Cc3ccc(O)cc3)CC2)c1)c1ccc(Cl)c(Cl)c1	11
Nc1ccc(-c2ccc3ccnc(N)c3c2)cc1	-0.79
CN1CCN(CCCN(Cc2cccc(-c3cccc(CNC4CCCC4)c3)c2)C(=O)CCC2CCCC2)CC1	-0.45
Cc1noc(NC(=O)c2sc3ccccc3c2O)c1C	0.61
N=C(N)NN=Cc1c2ccc(Cl)cc2c(Cl)c2ccc(Cl)cc12	23.8
O=C(/C=C/c1ccc(Cl)c(Cl)c1)NCCC(CN1CCC(c2c[nH]c3ccccc23)CC1)c1ccccc1 (stereo not given)	2.22
c1cc(Cc2ccc(Nc3c4ccccc4nc4ccccc34)cc2)cc(Nc2c3ccccc3nc3ccccc23)c1	5.85
O=C(N[C@H]1CCN(Cc2ccc(OCCCN3CCCCC3)cc2)C1)c1cc(Cl)cc(Cl)c1	7.28
COc1cc(NC(=O)c2sc(-c3ccc(Cl)cc3)cc2Cl)ccc1OCCN1CCCC1	9.57
COCCNCc1nc(-c2ccc3c(Nc4ccc(F)c(O)c4)ccnc3c2)cs1	1.29
CN1CCN(c2cc(NC(=O)Nc3ccc(-c4ccncc4)c(Cl)c3)ccc2Br)CC1	8.89
O=C(Nc1ccc(-c2nc3ccccc3[nH]2)cc1)c1ccc([N+](=O)[O-])s1	7.89
Cc1cc(N(C)C)nc(Nc2ccc(NC(=O)Nc3ccccc3)cc2)n1	3.74

SMILES	inhibition [%]
Cc1ccc(NC(=O)Nc2ccc(Cn3ncc(N4CCCNCC4)c(Cl)c3=O)cc2)cc1	4.54
COc1ccc(C(F)(F)F)cc1N1CCN(CCCCNC(=O)c2ccc(NC(=O)c3ccc(Cl)cc3)cc2)CC1	1.22
Cc1ccc2nc(-c3ccc(/C=C/C(=O)NC4CCN(Cc5ccccc5)CC4)cc3)[nH]c2c1C	8.63
COc1ccc(C#Cc2ccc(-c3c(C)[nH]c(C)c(Cl)c3=O)cc2)cc1	8.9
O=C(NC1CCC(N2CCN(c3cccc4[nH]ccc34)CC2)CC1)c1cc2cccnc2[nH]1 (stereo not given)	13.2
NC(=O)c1ccccc1OCC(=O)Nc1ccc(-c2cccc(-c3nc4cc(C(F)(F)F)ccc4[nH]3)c2)cc1	-0.46
COc1ccc(C=CC(=O)NC(=O)c2ccccc2OC(=O)c2ccccc2)cc1OC	2.16
Cc1cccc(/C=C/C(=O)NC2CCC(N3CCC(c4ccccc4C)CC3)CC2)c1 (stereo not given)	-2.79
CCOc1c(Br)cc(C)cc1CNCCCNc1nc2ccccc2[nH]1	-0.49
CC1(C)N=C(N)N=C(N)N1OCCc1ccc2ccccc2c1	1.47
CCCN(CC1CC1)c1nc(C)nc2c(-c3ccccc3)cc(C)cc12	16.2
Oc1ccc2c(c1NCC1CCCCC1)CCCC2	2.89
CC(C)(CNCc1ccc(F)c(F)c1)c1nc(-c2ccc(Cl)c(O)c2)c(-c2ccncc2)[nH]1	0.25
FC(F)(F)c1ccc2[nH]c(-c3ccc(-c4cccc(CNCc5cnn(-c6ccccc6)n5)c4)cc3)nc2c1	1.86
COc1cccc2c(NN=Cc3ccc(Cl)cc3)ccnc12	2.54
COc1ccc(CNCc2ccc(-c3cccc(-c4nc5cc(F)ccc5[nH]4)c3)cc2)cc1	4.45
COc1ccc(CNC(=O)C2Cc3ccccc3CN2Cc2ccc3ccccc3c2)cc1 (stereo not given)	1.12
O=C(c1ccc([N+](=O)[O-])o1)N1CCN(c2nc3c(Cl)cccc3s2)CC1	37.4
Cc1cc(=O)[nH]c(-n2nc(C)cc2NC(=O)CC(c2ccccc2)c2ccccc2)n1	23.1
Cc1cc(=O)[nH]c(-n2nc(C)cc2NC(=O)C(c2ccccc2)c2ccccc2)n1	29.6
